{"source": "PubChem BioAssay (NCATS)", "note": "Inconclusive results are not listed. Calls of active or inactive are those of the source. Unless noted, the call rests on the fitted dose curve; in most records, active means well fitted activation curve with a large enough effect in the main read-out, with a control signal flat (not every such curve was filed as active); inconclusive means small, poorly fitted or top-dose-only effect, or effect the other way, or a change in a side signal; inactive means flat fitted curve, though single readings scatter.", "data": [{"molecular_target": "3',5'-cyclic-AMP phosphodiesterase 4B (Homo sapiens) (UniProt Q07343)", "sequence (Q07343 whole entry, looked up)": "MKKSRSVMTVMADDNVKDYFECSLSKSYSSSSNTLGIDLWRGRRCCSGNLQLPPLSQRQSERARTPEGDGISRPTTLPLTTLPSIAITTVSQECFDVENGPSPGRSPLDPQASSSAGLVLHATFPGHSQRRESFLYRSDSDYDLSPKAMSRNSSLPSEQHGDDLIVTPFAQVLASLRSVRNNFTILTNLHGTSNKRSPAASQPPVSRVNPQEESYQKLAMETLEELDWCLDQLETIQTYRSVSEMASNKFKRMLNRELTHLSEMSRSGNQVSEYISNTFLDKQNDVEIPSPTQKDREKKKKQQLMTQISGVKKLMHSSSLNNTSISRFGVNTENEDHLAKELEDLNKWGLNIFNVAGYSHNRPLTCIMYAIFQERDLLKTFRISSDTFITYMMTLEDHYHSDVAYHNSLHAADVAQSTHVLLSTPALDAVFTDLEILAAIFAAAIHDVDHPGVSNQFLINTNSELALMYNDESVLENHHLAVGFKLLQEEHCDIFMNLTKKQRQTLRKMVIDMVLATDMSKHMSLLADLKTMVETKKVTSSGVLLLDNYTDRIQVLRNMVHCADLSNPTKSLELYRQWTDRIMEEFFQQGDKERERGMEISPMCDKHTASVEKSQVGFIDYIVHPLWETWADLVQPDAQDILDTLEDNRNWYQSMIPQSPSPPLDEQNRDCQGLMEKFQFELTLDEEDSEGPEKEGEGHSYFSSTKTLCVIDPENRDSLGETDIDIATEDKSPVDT", "test": "qHTS Assay for Inhibitors of PDE-IV (AID 607); further: % of control where 0% means no effect", "conditions": "HEK293 ACTOne CNG channel cells, membrane potential fluorescence; series mostly up to 22.9 µM; activation (PDE inhibition): at the top concentration", "how_it_was_run": "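The readout is membrane depolarisation from a cAMP-sensing CNG channel, detected with a potential dye at ex 535/em 590. Cells were HEK293-derived (endogenous PDE-IV) at 1000 cells/well, titrated up to 22.9 uM final.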", "values": [{"smiles": "COc1ccc(C(=O)N2CCC3(CC2)CCN(c2ccncc2)CC3)cc1", "activation (PDE inhibition)": "28.5% (inactive)"}, {"smiles": "CC(C)CN1CC2(CCN(C(=O)c3csnn3)CC2)C1", "activation (PDE inhibition)": "-8.9% (inactive)"}, {"smiles": "Cn1cccc1C(=O)N1CCC2(CCCN(C(=O)Nc3cccc(F)c3)C2)CC1", "activation (PDE inhibition)": "28.8% (inactive)"}, {"smiles": "Cc1cnc(CNc2ncncc2-c2ccccc2CN(C)C)cn1", "activation (PDE inhibition)": "-9.08% (inactive)"}, {"smiles": "COc1ccccc1CNc1ncncc1-c1ccccc1C", "activation (PDE inhibition)": "6.13% (inactive)"}, {"smiles": "CS(=O)(=O)N1CCC2(CC1)CN(c1ccccc1)C2", "activation (PDE inhibition)": "-4.35% (inactive)"}, {"smiles": "O=C(c1cnccn1)N1CCC2(CC1)CCN(c1ccncc1)CC2", "activation (PDE inhibition)": "7.31% (inactive)"}, {"smiles": "O=C(c1cnccn1)N1CCC2(CCCN(Cc3ccccc3)C2)CC1", "activation (PDE inhibition)": "-4.14% (inactive)"}, {"smiles": "COc1ccccc1CN1CCC2(CC1)CCN(C(=O)c1ccco1)CC2", "activation (PDE inhibition)": "6.33% (inactive)"}, {"smiles": "O=C(c1cccc(F)c1)N1CCC2(CCCN(c3ccccn3)C2)CC1", "activation (PDE inhibition)": "15.1% (inactive)"}, {"smiles": "CC(C)CN1CCCC2(CCN(C(=O)c3cnccn3)CC2)C1", "activation (PDE inhibition)": "11.5% (inactive)"}, {"smiles": "CN1CCC2(CC1)CCN(C(=O)c1cccc(F)c1)CC2", "activation (PDE inhibition)": "-7.43% (inactive)"}, {"smiles": "CC(C)CN1CC2(CCN(S(=O)(=O)c3ccccc3)CC2)C1", "activation (PDE inhibition)": "-6.53% (inactive)"}, {"smiles": "N#Cc1ccc(CN2CC3(CCN(C(=O)c4cnccn4)CC3)C2)cc1", "activation (PDE inhibition)": "-3.83% (inactive)"}, {"smiles": "CC(C)NC(=O)N1CC[C@@]2(CCCN(S(=O)(=O)c3ccccc3)C2)C1", "activation (PDE inhibition)": "2.27% (inactive)"}, {"smiles": "O=C(c1cccc(F)c1)N1CCC2(CC1)CN(c1ccccn1)C2", "activation (PDE inhibition)": "-3.93% (inactive)"}, {"smiles": "COc1ccc(C(=O)N2CCC3(CCN(Cc4ccc(C#N)cc4)CC3)CC2)cc1", "activation (PDE inhibition)": "17.2% (inactive)"}, {"smiles": "O=C(c1cccc(F)c1)N1CCC2(CCCN(C(c3ccccc3)c3ccccc3)C2)CC1", "activation (PDE inhibition)": "16% (inactive)"}, {"smiles": "O=C(c1ccncc1)N1CCC2(CC1)CN(c1ccccn1)C2", "activation (PDE inhibition)": "22.3% (inactive)"}, {"smiles": "COc1ccccc1CN1CCC2(CC1)CCN(S(C)(=O)=O)CC2", "activation (PDE inhibition)": "5.17% (inactive)"}, {"smiles": "Cn1cccc1C(=O)N1CCC[C@@]2(CCN(C(=O)Nc3cccc(F)c3)C2)C1", "activation (PDE inhibition)": "19.7% (inactive)"}, {"smiles": "CC(C)CN1CC[C@@]2(CCCN(C(=O)c3ccco3)C2)C1", "activation (PDE inhibition)": "10.8% (inactive)"}, {"smiles": "COc1ccccc1CN1CCCC2(CCN(S(=O)(=O)c3ccccc3)CC2)C1", "activation (PDE inhibition)": "18.5% (inactive)"}, {"smiles": "Cn1cccc1C(=O)N1CCC2(CCCN(C(c3ccccc3)c3ccccc3)C2)CC1", "activation (PDE inhibition)": "8.37% (inactive)"}, {"smiles": "COC(=O)N1CCC2(CC1)CN(c1ccc(-c3ccccc3)cc1)C2", "activation (PDE inhibition)": "-12.9% (inactive)"}, {"smiles": "COCC(=O)N1CCC2(CCCN(Cc3ccc(C#N)cc3)C2)CC1", "activation (PDE inhibition)": "-2.92% (inactive)"}, {"smiles": "COCC(=O)N1CCC2(CC1)CCN(c1ncccn1)CC2", "activation (PDE inhibition)": "-2.71% (inactive)"}, {"smiles": "O=C(c1ccncc1)N1CCC2(CCCN(Cc3nccs3)C2)CC1", "activation (PDE inhibition)": "2.69% (inactive)"}, {"smiles": "COC(=O)N1CCC2(CCCN(C(=O)Nc3cccc(C#N)c3)C2)CC1", "activation (PDE inhibition)": "-7.06% (inactive)"}, {"smiles": "c1ccc(Nc2ncnc3ccc(-c4cccnc4)cc23)cc1", "activation (PDE inhibition)": "-4.19% (inactive)"}, {"smiles": "O=C(c1csnn1)N1CCC2(CCN(Cc3cc(C(F)(F)F)cc(C(F)(F)F)c3)CC2)CC1", "activation (PDE inhibition)": "1.45% (inactive)"}, {"smiles": "O=S(=O)(c1ccccc1)N1CCC2(CC1)CN(c1ccncc1)C2", "activation (PDE inhibition)": "2.05% (inactive)"}, {"smiles": "COC(=O)N1CCC2(CCCN(c3ccccn3)C2)CC1", "activation (PDE inhibition)": "10.4% (inactive)"}, {"smiles": "CC(=O)N1CCC2(CCCN(Cc3ccc(C#N)cc3)C2)CC1", "activation (PDE inhibition)": "-3.41% (inactive)"}, {"smiles": "COc1ccccc1CN1CCC2(CC1)CCN(C(=O)c1cccc(F)c1)CC2", "activation (PDE inhibition)": "9.6% (inactive)"}]}, {"molecular_target": "Cytochrome P450 3A4 (Homo sapiens) (UniProt P08684)", "sequence (P08684 whole entry, looked up)": "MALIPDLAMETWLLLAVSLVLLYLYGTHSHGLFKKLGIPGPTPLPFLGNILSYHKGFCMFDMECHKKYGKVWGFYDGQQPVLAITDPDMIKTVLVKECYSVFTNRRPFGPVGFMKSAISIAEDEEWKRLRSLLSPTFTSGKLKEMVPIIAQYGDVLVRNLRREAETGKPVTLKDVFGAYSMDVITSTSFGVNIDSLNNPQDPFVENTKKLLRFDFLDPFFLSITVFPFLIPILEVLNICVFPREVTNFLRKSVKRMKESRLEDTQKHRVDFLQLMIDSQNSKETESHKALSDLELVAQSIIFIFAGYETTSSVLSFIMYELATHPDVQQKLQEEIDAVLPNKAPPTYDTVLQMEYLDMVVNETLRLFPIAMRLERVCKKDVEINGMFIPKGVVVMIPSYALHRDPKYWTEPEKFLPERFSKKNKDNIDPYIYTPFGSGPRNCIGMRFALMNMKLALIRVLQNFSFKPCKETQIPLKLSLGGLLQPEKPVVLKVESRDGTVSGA", "test": "qHTS Assay for Inhibitors and Substrates of Cytochrome P450 3A4 (AID 884; active means well fitted curve in the direction sought with a large enough effect; an effect the other way counts as inactive or inconclusive; further: nearly all actives have a fitted effect of over 50% in size; further: potency means the concentration at half of the fitted maximal effect; on activity change, negative = inhibition: on the % scale 0 is the no-effect control and ±100 the full control effect)", "conditions": "recombinant CYP3A4, Luciferin-PPXE luminescence; series mostly up to 57.1 µM; activity change, negative = inhibition: at the top concentration", "how_it_was_run": "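20 nM human CYP3A4 with 25 uM Luciferin-PPXE (at KM) in 200 mM KPO4, preincubated 10 min with compound; NADPH regeneration started a 60 min RT reaction. Luciferin detected by luminescence, normalized to 57 uM ketoconazole as full inhibition.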", "values": [{"smiles": "Cc1cnc(CNc2ncncc2-c2ccccc2CN(C)C)cn1", "Potency": "3.16 µM (active)"}, {"smiles": "COC(=O)N1CCC2(CC1)CN(c1ccc(-c3ccccc3)cc1)C2", "activity change, negative = inhibition": "62.1% (inactive)"}, {"smiles": "c1ccc(Nc2ncnc3ccc(-c4cccnc4)cc23)cc1", "Potency": "2.51 µM (active)"}]}, {"molecular_target": "Cytochrome P450 3A4 (Homo sapiens) (UniProt P08684)", "test": "qHTS Assay for Activators of Cytochrome P450 3A4 (AID 885; active means well fitted curve in the direction sought with a large enough effect; an effect the other way counts as inactive or inconclusive; further: nearly all actives have a fitted effect of over 65% in size; further: potency means the concentration at half of the fitted maximal effect)", "conditions": "recombinant CYP3A4, Luciferin-PPXE luminescence, 60 min; series mostly up to 57.1 µM; activity change, positive = activation: at the top concentration", "how_it_was_run": "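Steps: enzyme/substrate mix dispensed; compound added, 10 min RT; NADPH regeneration solution added, 60 min RT; luciferin detection buffer stops reaction; 20 min later luminescence measured.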", "values": [{"smiles": "COc1ccc(C(=O)N2CCC3(CC2)CCN(c2ccncc2)CC3)cc1", "activity change, positive = activation": "-57.1% (inactive)"}, {"smiles": "Cn1cccc1C(=O)N1CCC2(CCCN(C(=O)Nc3cccc(F)c3)C2)CC1", "activity change, positive = activation": "-53.2% (inactive)"}, {"smiles": "Cc1cnc(CNc2ncncc2-c2ccccc2CN(C)C)cn1", "activity change, positive = activation": "-81.7% (inactive)"}, {"smiles": "COc1ccccc1CNc1ncncc1-c1ccccc1C", "activity change, positive = activation": "-57.2% (inactive)"}, {"smiles": "CN(C)C(=O)c1ccc(-c2nc(NCc3ccccc3)c3ccccc3n2)cc1", "activity change, positive = activation": "-74.4% (inactive)"}, {"smiles": "CC(C)CN1CCCC2(CCN(C(=O)c3cnccn3)CC2)C1", "activity change, positive = activation": "-63.9% (inactive)"}, {"smiles": "CN(C)C(=O)c1ccc(-c2nc(NCc3cccs3)c3ccccc3n2)cc1", "activity change, positive = activation": "-72% (inactive)"}, {"smiles": "CC(C)NC(=O)N1CC[C@@]2(CCCN(S(=O)(=O)c3ccccc3)C2)C1", "activity change, positive = activation": "-37.1% (inactive)"}, {"smiles": "CC(C)CN1CC[C@@]2(CCCN(C(=O)c3ccco3)C2)C1", "activity change, positive = activation": "-54.4% (inactive)"}, {"smiles": "Cn1cccc1C(=O)N1CCC2(CCCN(C(c3ccccc3)c3ccccc3)C2)CC1", "activity change, positive = activation": "-45% (inactive)"}, {"smiles": "COC(=O)N1CCC2(CC1)CN(c1ccc(-c3ccccc3)cc1)C2", "Potency": "3.16 µM (active)"}, {"smiles": "COC(=O)N1CCC2(CCCN(C(=O)Nc3cccc(C#N)c3)C2)CC1", "activity change, positive = activation": "-37% (inactive)"}, {"smiles": "c1ccc(Nc2ncnc3ccc(-c4cccnc4)cc23)cc1", "activity change, positive = activation": "-94.9% (inactive)"}, {"smiles": "CN(C)Cc1ccccc1-c1ccc2ncnc(N3CCOCC3)c2c1", "activity change, positive = activation": "-61.8% (inactive)"}, {"smiles": "O=S(=O)(c1ccccc1)N1CCC2(CC1)CN(c1ccncc1)C2", "activity change, positive = activation": "-49.9% (inactive)"}]}, {"system": "not listed separately", "test": "Confirmation and Secondary Assay for Modulators of Hemoglobin Beta Chain Splicing at IVS2 654 locus (AID 910; active means well fitted curve in the direction sought with a large enough effect; an effect the other way counts as inactive or inconclusive;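 further: HeLa cells stably carrying EGFP split by mutant beta-globin IVS2-654 intron; % of control where 0% means no effect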)", "conditions": "HeLa EGFP-654 splicing reporter, GFP fluorescence, 48 h; series mostly up to 38.3 µM; activation (splicing correction): at the top concentration", "how_it_was_run": "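HeLa cells stably expressing EGFP interrupted by β-globin IVS2-654 intron, seeded overnight in Opti-MEM/2% FCS, then treated 2 days at 37 °C. Restored splicing read as total peak GFP intensity per well by laser scanning cytometry (488 nm excitation, 500–520 nm emission); 500 nM antisense PNA as control.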", "values": [{"smiles": "Cc1cnc(CNc2ncncc2-c2ccccc2CN(C)C)cn1", "activation (splicing correction)": "0.0442% (inactive)"}, {"smiles": "CN(C)C(=O)c1ccc(-c2nc(NCc3ccccc3)c3ccccc3n2)cc1", "activation (splicing correction)": "0.285% (inactive)"}, {"smiles": "CN(C)C(=O)c1ccc(-c2nc(NCc3cccs3)c3ccccc3n2)cc1", "activation (splicing correction)": "-0.577% (inactive)"}, {"smiles": "c1ccc(Nc2ncnc3ccc(-c4cccnc4)cc23)cc1", "activation (splicing correction)": "-0.623% (inactive)"}, {"smiles": "CN(C)Cc1ccccc1-c1ccc2ncnc(N3CCOCC3)c2c1", "activation (splicing correction)": "-1.33% (inactive)"}]}]}
